One experiment addresses ACYP1. Put plainly: pooled miR-30 sensor sort-seq; sequence = guide strand. To be noted: shRNA.
The sequence TTTTCATTGTTGAAGTTTGCTT yielded a sensor-assay potency score (higher = more potent) of -0.234. Same read-out and setting: the same measure for TTCATTGTTGAAGTTTGCTTTG: -0.707; for AAAAATTTCATAATCCACTGAT: 0.598; for TAACTTATTGACTAATGCTAAT: -1.36. On the same count and under the same terms, the same measure for TTTCATTGTTGAAGTTTGCTTT: 0.5; for TTCATAATCCACTGATATCAGG: -1.09.

In the case of TCTTGTTTCAAGCCATTCCTGC, the sensor-assay potency score (higher = more potent) was -0.475.

TTGTGTACAGTGGTAATCCTTC returned a sensor-assay potency score (higher = more potent) of -0.227. With TCATTGTTGAAGTTTGCTTTGT, the sensor-assay potency score (higher = more potent) was -0.429.

With TGTCCTTGCACTGTGCCCCGGT, the sensor-assay potency score (higher = more potent) was 0.12.

The sequence TTGTCGATGTGTGATTTAGGAC displayed a sensor-assay potency score (higher = more potent) of -0.517.

Sequence TTAGATTTGTGTACAGTGGTAA yielded a sensor-assay potency score (higher = more potent) of 0.61. Same read-out and setting: the same measure for TAGGACTTCCTCTTGTTTCAAG: -0.653; for ATAACTTATTGACTAATGCTAA: -0.709. Still for that read-out and setting: the same measure for TTTGCTTTGTCGATGTGTGATT: -0.219.

For another experiment, the target named is ACYP2. The experiment is described as above. To be noted: shRNA.
Sequence TACTCTGCTACTATTATTCTAG showed a sensor-assay potency score (higher = more potent) of -0.38. Still for that read-out and setting: to TTTGCTGGTATTCTTCACCCAG belongs -0.785. Same read-out and setting: the same measure for TTCATTAGAAAAGTTTGTGCGG: 0.328; for TTGCTGGTATTCTTCACCCAGC: -1.24; for TATTTTCCTAGCTTCATCTTCT: 1.16. Turning to TTGAGTAAAATTATTTCAGTGT, the sensor-assay potency score (higher = more potent) was 0.361. On the same count and under the same terms, to TCTGTATACATTCTGAAGCAAA belongs -1.22.

With TTTTCCTAGCTTCATCTTCTGT, the sensor-assay potency score (higher = more potent) was -0.817. On the same count and under the same terms, the same measure for TTTAGTAGCACGTACAGTCGCT: 0.0895; for TAGTCTTAAGAACATACAGTAT: -1.07. On the same count and under the same terms, to TATTCAAGCTTAGAGATGGTTT belongs -0.574; to TTCCTAGCTTCATCTTCTGTAT, -0.685; to TTTTCATTAGAAAAGTTTGTGC, -0.116. Still for that read-out and setting: to TTCTAGTATACATAGTCTTAAG belongs -1.46; to TATTCTAGTATACATAGTCTTA, -0.674. In turn, ATCTTCTGTATACATTCTGAAG registered a sensor-assay potency score (higher = more potent) of -1.49. Same read-out and setting: to TTTCCTAGCTTCATCTTCTGTA belongs 0.952; to TTAGTAGCACGTACAGTCGCTT, -0.537. Turning to TGGAATTGACTTTGTCTTCTGG, the sensor-assay potency score (higher = more potent) was -0.0277. Still for that read-out and setting: the same measure for TTGCTTGTTGAAAACATAGTTG: -0.594; for TTCATCTTCTGTATACATTCTG: 0.635; for TCATTAGAAAAGTTTGTGCGGT: -0.214. Still for that read-out and setting: to TAGTAGCACGTACAGTCGCTTA belongs -1.19; to TTGACTTTGTCTTCTGGCCCCT, 0.0313.
Further: reference of the scale not given here.
